This is an account of results in PubChem BioAssay (NCATS).

The structures appear in SMILES notation. Inconclusive results are not listed. Where a call stands in place of a potency, no number is given. Values without a mark were called inactive. The source made the active and inactive calls. The call rests on the fitted dose curve; in most records, active means well fitted activation curve with a large enough effect; inconclusive means small, poorly fitted or top-dose-only effect; inactive means flat fitted curve, though single readings scatter.

This experiment in a line: Primary redox qHTS assay for identification of artifact compounds. (AID 1845223). The following applies: Amplex Red/HRP redox cycling with DTT, fluorescence; series mostly up to 53.8 µM. The essentials: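 Redox-cycling detection via DTT (250 uM final) oxidation coupled to Amplex Red (25 uM)/HRP (250 mU/mL) in HBSS. 15 min preincubation plus 30 min after DTT, room temperature. Ex/Em 525/598 nm; 4-parameter Hill fit against DMSO and 10 uM DA3003.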
For `C/C=C(\C)C(=O)OC1C2(O)CC3=C4CC(=O)OC(c5ccoc5)C4(C)CCC3C(C)(C2=O)C(C(OC(C)=O)C(=O)OC)C1(C)C` (stereo unspecified), the Potency entry is “inactive”. Same read-out and setting: the same measure for `CCc1cccc2c3c([nH]c12)[C@@](CC)(CC(=O)O)OCC3`: “inactive”; for `CC(C)=CCc1c(O)cc2oc3cc(C)cc(O)c3c2c1C`: “inactive”; for `O=C(/C=C/c1ccccc1)OC[C@H]1O[C@@H](OC(=O)c2cc(O)c(O)c(O)c2)[C@H](O)[C@@H](O)[C@@H]1O`: “inactive”.

For `CN1CCN(C(=O)c2cc3cc(Cl)ccc3[nH]2)CC1`, the Potency result was “inactive”. Same read-out and setting: the same measure for `CC(=O)O[C@@H]1C[C@@H](C)[C@](O)(CCC2=CC(=O)OC2)[C@@]2(C)CCCC(C)(C)C12` (stereo partly specified): “inactive”. With `C=C(C(=O)O)[C@@H]1CC[C@@]2(C)CC[C@@H](O)C(=C)C2C1` (stereo partly specified), the Potency entry was “inactive”. `O=C(O)Cc1cn([C@@H]2O[C@H](CO)[C@@H](O)[C@H](O)[C@H]2O[C@@H]2O[C@H](CO)[C@@H](O)[C@H](O)[C@H]2O)c2ccccc12`: the Potency entry is “inactive”.

For `CCC1(O)CC2c3cc(OC)c(OC)cc3CCN2CC1CC(C)C` (stereo unspecified), the Potency result is “inactive”. Turning to `C[C@@]12CC3(S(=O)(=O)O)OC(O1)[C@]1(COC(=O)c4ccccc4)[C@H]3C[C@]21O[C@@H]1O[C@H](CO)[C@@H](O)[C@H](O)[C@H]1O`, the Potency entry is “inactive”. Consider `C[C@@H]1O[C@@H](OC2C(CO)OC(OCC3OC(OC(=O)[C@]45CCC(C)(C)CC4C4=CCC6[C@@]7(C)CC[C@@H](O)[C@](C)(C(=O)O)C7CC[C@@]6(C)[C@]4(C)CC5)C(O)C(O)C3O)C(O)C2O)[C@H](O)[C@H](O)[C@H]1O` (stereo partly specified), for which the redox activity (% of DA3003) was 10.6% [at 11.5 µM].
